The supplement of paper PMC7057948, “A genome-wide approach for identification and characterisation of metabolite-inducible systems” (Nature Communications, 2020)

Legend:
Test in all cases: relative induction of RFP reporter vs primary effector (background-corrected); higher = stronger activation of the biosensor
Settings in all cases: inducer concentration 5 mM; 6 h; Cupriavidus necator H16; minimal medium + 0.4% gluconate
[1] = system: AcoR/P_H16_RS19445 acetoin biosensor (pEH052)
Description: (§1)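 C. necator H16 strains, each carrying one of 21 transcription factor/inducible promoter–mRFP biosensor plasmids, were grown in minimal medium in 96-well plates (robotic platform). Each was exposed to 46 structurally or metabolically related compounds at 5 mM at 30 °C. OD-normalised RFP fluorescence was read 6 h later and expressed as relative induction (%) = 100 × (FL compound − FL uninduced)/(FL primary inducer − FL uninduced); mean of n=4.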

[2] = system: AraC/P_araBAD L-arabinose biosensor (pEH176)
Description: as §1

[3] = system: BenM/P_H16_RS09790 benzoate biosensor (pEH148)
Description: as §1

[4] = system: FdsR/P_H16_RS03165 formate biosensor (pEH134)
Description: as §1

[5] = system: GabR/P_H16_RS23655 GABA biosensor (pEH256)
Description: as §1

[6] = system: HpdR/P_H16_RS18295 3-hydroxypropanoate biosensor (pEH010)
Description: as §1

[7] = system: KynR/P_H16_RS14030 L-kynurenine biosensor (pEH136)
Description: as §1

[8] = system: NahR/P_H16_RS08125 salicylate biosensor (pEH042)
Description: as §1

[9] = system: OapR/P_H16_RS01330 beta-alanine biosensor (pEH147)
Description: as §1

[10] = system: PcaQ/P_H16_RS30145 3,4-dihydroxybenzoate biosensor (pEH161)
Description: as §1

[11] = system: PhgR/P_H16_RS05530 phenylglyoxylate biosensor (pEH155)
Description: as §1

[12] = system: PhhR/P_H16_RS18365 L-phenylalanine biosensor (pEH137)
Description: as §1

[13] = system: SauR/P_H16_RS13695 sulfonatoacetate biosensor (pEH157)
Description: as §1

[14] = system: TtdR/P_H16_RS10665 tartrate biosensor (pEH083)
Description: as §1

[15] = system: XdhR/P_H16_RS05055 xanthine biosensor (pEH154)
Description: as §1

[16] = system: heterologous inducible system pEH002 (rhamnose/acrylate/cumate/itaconate set)
Description: as §1

[17] = system: heterologous inducible system pEH020 (rhamnose/acrylate/cumate/itaconate set)
Description: as §1

[18] = system: heterologous inducible system pEH040 (rhamnose/acrylate/cumate/itaconate set)
Description: as §1

[19] = system: heterologous inducible system pEH086 (rhamnose/acrylate/cumate/itaconate set)
Description: as §1

[20] = system: BadR/P_H16_RS27200 cyclohexanecarboxylate biosensor (pEH159)
Description: as §1
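Note: RFP excited at 585 nm with emission read at 620 nm, culture medium blanks subtracted from fluorescence and absorbance prior to normalisation.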

Structure (SMILES) | relative induction of RFP reporter [1] [%] | relative induction of RFP reporter [2] [%] | relative induction of RFP reporter [3] [%] | relative induction of RFP reporter [4] [%] | relative induction of RFP reporter [5] [%] | relative induction of RFP reporter [6] [%] | relative induction of RFP reporter [7] [%] | relative induction of RFP reporter [8] [%] | relative induction of RFP reporter [9] [%] | relative induction of RFP reporter [10] [%] | relative induction of RFP reporter [11] [%] | relative induction of RFP reporter [12] [%] | relative induction of RFP reporter [13] [%] | relative induction of RFP reporter [14] [%] | relative induction of RFP reporter [15] [%] | relative induction of RFP reporter [16] [%] | relative induction of RFP reporter [17] [%] | relative induction of RFP reporter [18] [%] | relative induction of RFP reporter [19] [%] | relative induction of RFP reporter [20] [%]
O=C(O)CCC(=O)O [succinate] | -1.14 | -0.00365 | -0.0349 | 6.43 | -0.306 | -0.187 | 0.402 | 0.0287 | -0.209 | -0.0829 | -0.471 | 0.239 | -0.0135 | 0.784 | 0.357 | 0.0102 | -1.2 | -1.6 | 0.338 | 
NCC(=O)O [glycine] | -0.038 | -0.0181 | 0.0164 | -5.21 | 0.401 | -0.178 | 0.211 | 0.0163 | -0.454 | 0.00408 | -0.415 | -0.384 | 0.0965 | 0.812 | -0.0501 | 0.0153 | -0.252 | 0.354 | 0.274 | -0.419
O=C(O)c1cc(=O)c2ccccc2[nH]1 [kynurenate] | -1.75 | -0.028 | -0.0535 | -9.16 | -2.49 | -0.379 | 0.25 | 0.0049 | -1.34 | 0.113 | -0.313 | -0.383 | 0.00396 | -0.284 | -0.96 | 0.00297 | -2.26 | -1.57 | -0.378 | 
CCC(=O)O [propanoate] | -1.68 | -0.00959 | -0.0373 | -1.16 | -3.91 |  | -0.867 | -0.000302 | -1.95 | -0.275 | -0.224 | -0.418 | 0.0421 | -0.423 | -0.832 | -0.00545 | -0.954 | 0.605 | -0.0388 | -0.236
O=C(O)CC(CC(=O)O)C(=O)O [tricarballylate] | -0.69 | -0.0168 | -0.036 | -2.35 | -2.41 | -0.311 | -0.332 | -0.00531 | -1.38 | -0.249 | -0.562 | -0.293 | 0.0103 | 1.3 | -1.15 | 0.0188 | -1.48 | 0.497 | -0.0817 | 
O=C(O)/C=C/C(=O)O [fumarate] | -1.09 | 0.0135 | 0.214 | 12.2 | -0.753 | 0.112 | -0.13 | -0.00283 | 0.456 | 0.0475 | -0.207 | 0.00492 | 0.00629 | 0.78 | 0.739 | 0.00534 | -0.346 | -1.36 | 0.533 | 
O=C(O)C[C@H](O)C(=O)O [L-malate] | -0.197 | 0.0102 | -0.00804 | 15.3 | -2.18 | 0.127 | 0.34 | 0.0296 | 0.168 | 0.148 | -0.316 | 0.413 | -0.0175 | 1.58 | 0.88 | 0.00418 | -0.286 | -0.274 | 0.726 | 
C[C@@H](O)C(=O)O [D-lactate] | -2.25 | -0.0311 | -0.0413 | -1.67 | -2.02 | -0.134 | 0.0968 | -0.00031 | -0.533 | -0.113 | -0.587 | -0.462 | 0.0141 | 0.347 | -0.947 | 0.0109 | -0.802 | -1.93 | 0.366 | 
Oc1cccc(O)c1 [resorcinol] | 1.11 | -0.0083 | 0.0215 | 3.2 | -1.35 | -0.13 | -0.206 | 0.04 | -1.51 | -0.109 | 0.115 | 0.365 | 0.0138 | 1.74 | -0.161 | -0.00943 | -0.947 | 0.407 | -0.0428 | 
NC(C(=O)O)c1ccccc1 (racemic) [D,L-2-phenylglycine] | 2.41 | -0.0373 | 0.0272 | 5.96 | -1.88 | 0.893 | -0.416 | 0.0395 | 0.858 | 0.145 | 1.69 | -0.209 | -0.00851 | 0.176 | 0.377 | 0.012 | 3.29 | 0.705 | 0.876 | 
NCCc1ccc(O)c(O)c1 [dopamine] | 0.498 | -0.00264 | 0.0224 | 2.79 | 0.204 | 0.166 | 0.568 | 0.0188 | 0.108 | 0.356 | 0.249 | 0.138 | 0.18 | 1.41 | 0.0292 | 0.0361 | 0.433 | 1.22 | 0.396 | 
N[C@@H](CC(=O)O)C(=O)O [L-aspartate] | -1.54 | -0.0179 | -0.0325 | 3.34 | -1.17 | -0.138 | -0.00294 | 0.0255 | 0.356 | -0.0549 | -0.232 | 0.437 | 0.0772 | -0.474 | -0.175 | 0.02 | -0.78 | -1.36 | 0.389 | 
C[C@H](N)C(=O)O [L-alanine] | -2.72 | -0.0291 | -0.053 | -2.12 | -2.55 | -0.329 | -0.519 | 0.00167 | -0.209 | -0.263 | -0.259 | -0.741 | -0.0427 | -0.256 | -0.737 | -0.00357 | -1.6 | -1.7 | -0.23 | 
NCCS(=O)(=O)O [taurine] | -0.255 | -0.0412 | -0.0223 | -0.473 | -1.59 | -0.142 | -0.215 | 0.0156 | 0.934 | 3.14 | -0.395 | -0.387 | 2.29 | 0.0679 | -0.494 | 0.00496 | -0.468 | -0.555 | 0.38 | 
Oc1ccccc1 [phenol] | -1.65 | -0.0137 | -0.0189 | -3.17 | -2.32 | -0.39 | -0.287 | 0.011 | -1.38 | -0.0887 | -0.147 | -0.522 | 0.0243 | 0.576 | -0.78 | -0.0073 | -2.66 | -1.14 | -0.575 | 
